Holding throughout (assay): DAPPL (digital affinity profiling via proximity ligation, sequencing); 10 mM Tris-HCl pH 7.5, 50 mM NaCl, 1 mM DTT, 4% glycerol, room temperature, 30 min; GST-TFs on glutathione beads, 16-mer random dsDNA library, 0.1% formaldehyde crosslink after washing; high values mean tight binding
The target of one experiment is T1, GABPA (Homo sapiens, UniProt Q06546 1-454).
T1 sequence: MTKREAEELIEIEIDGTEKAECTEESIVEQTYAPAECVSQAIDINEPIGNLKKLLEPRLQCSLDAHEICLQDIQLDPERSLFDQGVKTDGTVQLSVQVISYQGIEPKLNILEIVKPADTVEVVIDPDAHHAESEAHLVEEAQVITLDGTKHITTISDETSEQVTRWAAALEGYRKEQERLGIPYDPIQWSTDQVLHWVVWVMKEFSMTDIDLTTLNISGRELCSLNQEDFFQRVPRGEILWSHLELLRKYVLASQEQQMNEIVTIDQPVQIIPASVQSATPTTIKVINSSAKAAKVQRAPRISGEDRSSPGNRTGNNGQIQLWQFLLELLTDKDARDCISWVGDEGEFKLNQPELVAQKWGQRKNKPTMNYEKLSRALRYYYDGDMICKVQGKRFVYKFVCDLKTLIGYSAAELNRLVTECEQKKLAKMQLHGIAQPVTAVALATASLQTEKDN
Conditions: protein: recombinant; tags: N-terminal GST; dsDNA, one strand shown. A digest of the protocol:
(§1)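 A tag-only sample was pooled with DNA-barcoded human transcription factors that had been expressed in yeast as GST fusions and captured on glutathione beads. The pools were incubated for 30 min at room temperature with 200 nmole of a random double-stranded 16-mer DNA library in Tris/NaCl/DTT/glycerol buffer, then washed, crosslinked with 0.1% formaldehyde, proximity-ligated (BsaI/T4 ligase, 1 h, 37 °C), PCR-amplified and sequenced on an Illumina NextSeq500. Binding signal is each hexamer's read frequency for a factor divided by its frequency for the tag-only sample.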

The next experiment addresses T2, ERG (Homo sapiens, UniProt P11308 1-479).
T2 sequence: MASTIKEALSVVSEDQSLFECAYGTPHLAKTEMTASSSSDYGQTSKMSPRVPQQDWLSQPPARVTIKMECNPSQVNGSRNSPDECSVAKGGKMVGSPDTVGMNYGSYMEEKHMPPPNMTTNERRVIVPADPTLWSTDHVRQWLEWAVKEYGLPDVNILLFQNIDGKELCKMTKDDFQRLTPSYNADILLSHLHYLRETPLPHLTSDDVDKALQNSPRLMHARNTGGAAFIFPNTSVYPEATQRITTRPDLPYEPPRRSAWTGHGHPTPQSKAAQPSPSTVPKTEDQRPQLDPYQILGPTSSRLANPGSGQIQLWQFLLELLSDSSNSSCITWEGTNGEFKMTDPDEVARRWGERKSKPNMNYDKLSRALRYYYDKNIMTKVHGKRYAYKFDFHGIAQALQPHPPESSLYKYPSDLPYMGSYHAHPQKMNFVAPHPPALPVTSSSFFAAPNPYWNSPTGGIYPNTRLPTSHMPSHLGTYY
As to conditions: protein: recombinant; tags: N-terminal GST; dsDNA, one strand shown. The procedure, abridged:
as §1

The next experiment concerns the target T3, ELK3 (Homo sapiens, UniProt P41970 1-407).
T3 sequence: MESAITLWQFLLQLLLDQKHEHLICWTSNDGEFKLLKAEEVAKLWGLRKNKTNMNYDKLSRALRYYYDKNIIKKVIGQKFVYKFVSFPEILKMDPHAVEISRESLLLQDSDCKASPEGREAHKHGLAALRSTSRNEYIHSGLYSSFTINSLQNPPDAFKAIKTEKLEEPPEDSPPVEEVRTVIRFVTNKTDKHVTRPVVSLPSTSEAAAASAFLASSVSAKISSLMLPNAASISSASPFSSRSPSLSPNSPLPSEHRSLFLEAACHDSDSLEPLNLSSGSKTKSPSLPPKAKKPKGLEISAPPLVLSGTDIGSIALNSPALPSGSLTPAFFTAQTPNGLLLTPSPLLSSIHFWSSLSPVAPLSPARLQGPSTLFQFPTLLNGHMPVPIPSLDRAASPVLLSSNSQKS
As to conditions: protein: recombinant; tags: N-terminal GST; dsDNA, one strand shown. A digest of the protocol:
as §1

The next experiment deals with HSF1 (Homo sapiens, UniProt Q00613 1-529). As to conditions: protein: recombinant; tags: N-terminal GST; chain copies: 3; dsDNA, one strand shown. The procedure, abridged:
as §1

For another experiment, the target named is T4, ELK4 (Homo sapiens, UniProt P28324-2 1-405).
T4 sequence: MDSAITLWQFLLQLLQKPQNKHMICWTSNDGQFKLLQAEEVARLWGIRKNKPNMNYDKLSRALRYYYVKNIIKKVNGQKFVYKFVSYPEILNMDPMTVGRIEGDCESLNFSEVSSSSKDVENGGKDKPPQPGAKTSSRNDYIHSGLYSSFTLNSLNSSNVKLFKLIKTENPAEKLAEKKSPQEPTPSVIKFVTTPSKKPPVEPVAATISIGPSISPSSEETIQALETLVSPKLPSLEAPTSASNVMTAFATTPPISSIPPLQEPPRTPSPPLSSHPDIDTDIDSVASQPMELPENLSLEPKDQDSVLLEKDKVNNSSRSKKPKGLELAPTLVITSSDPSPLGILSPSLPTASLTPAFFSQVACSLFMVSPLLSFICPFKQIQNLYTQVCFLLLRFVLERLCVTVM
Conditions: protein: recombinant; tags: N-terminal GST; dsDNA, one strand shown. The procedure, abridged:
as §1

Another experiment deals with T5, ELF3 (Homo sapiens, UniProt P78545 1-371).
T5 sequence: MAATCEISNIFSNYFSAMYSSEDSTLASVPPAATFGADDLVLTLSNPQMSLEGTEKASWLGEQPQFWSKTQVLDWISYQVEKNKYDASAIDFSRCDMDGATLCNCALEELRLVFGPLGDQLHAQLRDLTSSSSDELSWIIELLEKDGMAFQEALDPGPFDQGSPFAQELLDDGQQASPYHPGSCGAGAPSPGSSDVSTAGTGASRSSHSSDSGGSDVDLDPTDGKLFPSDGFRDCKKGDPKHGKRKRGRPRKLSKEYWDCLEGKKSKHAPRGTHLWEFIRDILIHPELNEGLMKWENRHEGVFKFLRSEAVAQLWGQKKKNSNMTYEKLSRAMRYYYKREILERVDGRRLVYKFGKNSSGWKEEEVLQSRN
As to conditions: protein: recombinant; tags: N-terminal GST; dsDNA, one strand shown. The procedure, abridged:
as §1

Another experiment addresses CRX (Homo sapiens, UniProt O43186 1-299). Conditions: protein: recombinant; tags: N-terminal GST; dsDNA, one strand shown. A digest of the protocol:
as §1

For the next experiment, the target named is ETV1 (Homo sapiens, UniProt P50549 1-477). As to conditions: protein: recombinant; tags: N-terminal GST; dsDNA, one strand shown. The procedure, abridged: as §1
The target in the next experiment is T6, ERF (Homo sapiens, UniProt P50548 1-548).
T6 sequence: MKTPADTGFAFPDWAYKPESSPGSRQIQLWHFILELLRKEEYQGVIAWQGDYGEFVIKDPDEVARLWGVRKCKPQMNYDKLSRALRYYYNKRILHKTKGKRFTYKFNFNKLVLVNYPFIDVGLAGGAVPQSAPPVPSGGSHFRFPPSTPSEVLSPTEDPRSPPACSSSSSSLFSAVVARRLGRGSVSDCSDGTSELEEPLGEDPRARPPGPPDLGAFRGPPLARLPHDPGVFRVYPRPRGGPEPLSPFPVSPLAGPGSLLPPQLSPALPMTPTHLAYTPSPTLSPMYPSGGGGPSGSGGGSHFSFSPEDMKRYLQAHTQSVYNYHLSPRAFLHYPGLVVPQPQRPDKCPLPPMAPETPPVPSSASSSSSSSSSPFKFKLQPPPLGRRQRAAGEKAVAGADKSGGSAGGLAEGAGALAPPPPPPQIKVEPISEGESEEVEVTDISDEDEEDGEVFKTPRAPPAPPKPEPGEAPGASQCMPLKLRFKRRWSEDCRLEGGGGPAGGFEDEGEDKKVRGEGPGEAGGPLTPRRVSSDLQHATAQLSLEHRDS
Conditions: protein: recombinant; tags: N-terminal GST; dsDNA, one strand shown. A digest of the protocol:
as §1

The next experiment addresses T7, ETS2 (Homo sapiens, UniProt P15036 1-469).
T7 sequence: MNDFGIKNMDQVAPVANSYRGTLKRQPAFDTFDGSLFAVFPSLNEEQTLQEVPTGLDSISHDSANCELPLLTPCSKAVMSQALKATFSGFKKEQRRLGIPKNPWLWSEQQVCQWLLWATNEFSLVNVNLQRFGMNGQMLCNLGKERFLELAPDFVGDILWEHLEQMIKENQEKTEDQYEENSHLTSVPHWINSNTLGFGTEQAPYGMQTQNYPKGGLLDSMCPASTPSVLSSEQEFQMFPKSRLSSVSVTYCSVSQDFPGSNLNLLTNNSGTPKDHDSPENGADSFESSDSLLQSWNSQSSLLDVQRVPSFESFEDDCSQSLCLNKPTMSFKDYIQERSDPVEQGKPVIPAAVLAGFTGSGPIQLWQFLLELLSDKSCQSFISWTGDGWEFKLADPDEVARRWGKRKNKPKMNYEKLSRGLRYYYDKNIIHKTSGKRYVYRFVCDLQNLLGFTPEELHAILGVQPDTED
Conditions: protein: recombinant; tags: N-terminal GST; dsDNA, one strand shown. A digest of the protocol: as §1

The target of another experiment is T8, ETV7 (Homo sapiens, UniProt Q9Y603 1-341).
T8 sequence: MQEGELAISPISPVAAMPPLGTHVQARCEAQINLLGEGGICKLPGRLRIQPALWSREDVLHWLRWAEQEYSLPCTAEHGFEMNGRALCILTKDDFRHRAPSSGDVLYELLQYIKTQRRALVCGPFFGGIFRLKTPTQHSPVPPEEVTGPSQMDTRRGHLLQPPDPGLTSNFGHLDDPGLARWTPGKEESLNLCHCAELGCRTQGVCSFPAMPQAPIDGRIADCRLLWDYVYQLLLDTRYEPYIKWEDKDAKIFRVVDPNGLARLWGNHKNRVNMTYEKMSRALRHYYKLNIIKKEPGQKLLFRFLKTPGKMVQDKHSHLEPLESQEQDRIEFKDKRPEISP
Conditions: protein: recombinant; tags: N-terminal GST; dsDNA, one strand shown. The procedure, abridged:
as §1

For the next experiment, the target named is T9, ELF5 (Homo sapiens, UniProt Q9UKW6-2 1-255).
T9 sequence: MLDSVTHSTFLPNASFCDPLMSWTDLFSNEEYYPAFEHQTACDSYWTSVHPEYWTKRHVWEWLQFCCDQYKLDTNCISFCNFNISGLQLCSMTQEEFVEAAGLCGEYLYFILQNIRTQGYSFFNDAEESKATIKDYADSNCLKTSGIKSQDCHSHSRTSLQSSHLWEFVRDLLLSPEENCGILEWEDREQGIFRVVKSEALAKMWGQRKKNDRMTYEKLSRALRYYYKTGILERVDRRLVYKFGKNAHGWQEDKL
Conditions: protein: recombinant; tags: N-terminal GST; dsDNA, one strand shown. The procedure, abridged:
as §1

A further experiment concerns the target T10, SPIC (Homo sapiens, UniProt Q8N5J4 1-248).
T10 sequence: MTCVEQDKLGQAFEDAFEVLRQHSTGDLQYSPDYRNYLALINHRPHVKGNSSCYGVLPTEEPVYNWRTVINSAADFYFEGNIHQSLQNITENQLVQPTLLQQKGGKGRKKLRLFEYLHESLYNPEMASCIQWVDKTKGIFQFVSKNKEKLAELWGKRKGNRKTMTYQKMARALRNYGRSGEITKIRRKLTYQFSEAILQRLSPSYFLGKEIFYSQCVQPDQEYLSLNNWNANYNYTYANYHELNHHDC
Conditions: protein: recombinant; tags: N-terminal GST; dsDNA, one strand shown. The procedure, abridged: as §1

Sequence of HSF1 (Q00613 whole entry): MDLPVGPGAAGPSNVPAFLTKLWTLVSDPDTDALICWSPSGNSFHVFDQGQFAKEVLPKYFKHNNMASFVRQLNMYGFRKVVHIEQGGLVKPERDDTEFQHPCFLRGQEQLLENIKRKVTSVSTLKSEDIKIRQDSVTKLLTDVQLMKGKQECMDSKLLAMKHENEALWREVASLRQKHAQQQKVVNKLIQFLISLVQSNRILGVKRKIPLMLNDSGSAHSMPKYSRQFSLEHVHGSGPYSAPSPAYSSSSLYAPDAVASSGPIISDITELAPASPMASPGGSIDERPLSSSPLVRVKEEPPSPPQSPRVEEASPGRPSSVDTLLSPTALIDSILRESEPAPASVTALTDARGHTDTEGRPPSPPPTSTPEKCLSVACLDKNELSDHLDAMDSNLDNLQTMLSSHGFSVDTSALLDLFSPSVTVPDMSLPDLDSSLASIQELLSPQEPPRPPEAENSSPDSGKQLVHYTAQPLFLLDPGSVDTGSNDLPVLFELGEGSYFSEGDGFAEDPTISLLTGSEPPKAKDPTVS
Sequence of ETV1 (P50549 whole entry): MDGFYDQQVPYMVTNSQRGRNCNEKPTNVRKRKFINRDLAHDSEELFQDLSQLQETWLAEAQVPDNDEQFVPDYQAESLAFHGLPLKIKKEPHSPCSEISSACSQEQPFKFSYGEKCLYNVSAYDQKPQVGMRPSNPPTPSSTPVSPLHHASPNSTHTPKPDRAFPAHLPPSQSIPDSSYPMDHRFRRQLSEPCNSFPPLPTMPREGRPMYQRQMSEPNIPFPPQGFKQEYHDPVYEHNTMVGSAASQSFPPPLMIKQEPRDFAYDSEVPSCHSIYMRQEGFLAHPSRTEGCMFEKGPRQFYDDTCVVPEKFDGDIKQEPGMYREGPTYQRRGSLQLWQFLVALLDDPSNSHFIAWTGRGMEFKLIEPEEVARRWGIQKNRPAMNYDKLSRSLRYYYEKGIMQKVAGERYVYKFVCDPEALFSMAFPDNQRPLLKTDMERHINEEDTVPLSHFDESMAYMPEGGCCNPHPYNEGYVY
Sequence of CRX (O43186 whole entry): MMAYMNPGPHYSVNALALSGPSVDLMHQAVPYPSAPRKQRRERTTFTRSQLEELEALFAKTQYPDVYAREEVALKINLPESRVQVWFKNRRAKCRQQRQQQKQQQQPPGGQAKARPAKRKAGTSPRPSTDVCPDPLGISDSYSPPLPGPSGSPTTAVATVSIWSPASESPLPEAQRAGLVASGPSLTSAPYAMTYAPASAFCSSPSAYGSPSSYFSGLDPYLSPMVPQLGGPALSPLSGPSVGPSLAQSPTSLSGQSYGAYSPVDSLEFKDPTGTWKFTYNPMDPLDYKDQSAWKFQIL

Take AGGCTT: the binding signal with GABPA is 1.02 fold enrichment (6-mer frequency, TF over GST control); with ERG, 1.04 fold enrichment (6-mer frequency, TF over GST control); in the experiment with ELK3, 1.05 fold enrichment (6-mer frequency, TF over GST control); with HSF1 it was 1.24 fold enrichment (6-mer frequency, TF over GST control); with ELK4 it was 1.02 fold enrichment (6-mer frequency, TF over GST control); in the experiment with ELF3 it was 1.11 fold enrichment (6-mer frequency, TF over GST control). The binding signal with CRX is 1.74 fold enrichment (6-mer frequency, TF over GST control); with ETV1, 1 fold enrichment (6-mer frequency, TF over GST control); in the experiment with ERF, 1.02 fold enrichment (6-mer frequency, TF over GST control); with ETS2, 1.04 fold enrichment (6-mer frequency, TF over GST control); in the experiment with ETV7, 1.08 fold enrichment (6-mer frequency, TF over GST control); with ELF5 it was 1.02 fold enrichment (6-mer frequency, TF over GST control).

Consider AGAACC, for which the binding signal with ERG is 1.01 fold enrichment (6-mer frequency, TF over GST control); with HSF1, 1.55 fold enrichment (6-mer frequency, TF over GST control); in the experiment with SPIC, 1.03 fold enrichment (6-mer frequency, TF over GST control); with ELF3, 1.06 fold enrichment (6-mer frequency, TF over GST control).

These data come from paper PMC7862700, “An all-to-all approach to the identification of sequence-specific readers for epigenetic DNA modifications on cytosine”.
